Test results: PubChem BioAssay AID651998 (The Scripps Research Institute Molecular Screening Center, 2013)

Test system: LYPLA1
Experiment: LYPLA1 enzyme kinetics with inhibitors – biochemical, substrate-based fluorescence, Ki, Km, late-stage follow-up (AID 651998)
Settings: recombinant LYPLA1, resorufin acetate hydrolysis fluorescence, Ki from Cheng-Prusoff

Which Ki does the source give for `O=C(CN1CCN(C(=O)c2ccco2)CC1)Nc1cc(C(F)(F)F)ccc1Cl` here?
Its Ki is 300 nM.
